The panel holds about 83,000 compounds, 20% with a hit somewhere; the sample as a whole holds those more often.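 Interpretation: 100, growth as untreated; towards 0, rising growth inhibition; 0, no net growth; 0 to -100, cell death. Compounds scoring below 10 were considered active.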 The source made the active and inactive calls.
Columns and labels:
Experiment in all cases: NCI-60 one-dose screen, 48 h (100 = growth as untreated, 0 = no growth, -100 = all killed)
Conditions in all cases: 10 µM unless noted
[1] = system: HCT-15 colon
[2] = system: HT29 colon
[3] = system: SNB-75 CNS
[4] = system: SNB-19 CNS
[5] = system: U251 CNS
[6] = system: PC-3 prostate
[7] = system: SK-MEL-5 melanoma
[8] = system: UACC-62 melanoma
[9] = system: LOX IMVI melanoma
[10] = system: SK-MEL-28 melanoma
[11] = system: SK-MEL-2 melanoma
[12] = system: SN12C renal
[13] = system: UO-31 renal
[14] = system: TK-10 renal
[15] = system: ACHN renal
[16] = system: CAKI-1 renal
[17] = system: A498 renal
[18] = system: CCRF-CEM leukemia
[19] = system: MOLT-4 leukemia
[20] = system: EKVX NSCLC

Measured: growth

CNC1=C([N+](=O)[O-])C(c2ccccc2O)C(C#N)=C(c2cccs2)O1 (stereo not given)
inactive: [1] 88.5% | [2] 105% | [3] 84.2% | [4] 102% | [5] 91.5% | [6] 97.7% | [7] 97% | [8] 89.3% | [9] 87.3% | [10] 93.3% | [11] 74.2% | [12] 98.2% | [13] 70.5% | [14] 100% | [15] 94.8% | [16] 78% | [17] 110% | [18] 85.4% | [19] 88.6%

O=C1OCC2=C1C(c1ccccc1)c1cc3c(cc1N2CCO)CCC3 (stereo not given)
inactive: [1] 14.1% | [3] 64.4% | [5] 12% | [6] 15.7% | [8] 31.7% | [9] 28.5% | [10] 42.7% | [11] 17.1% | [20] 22.7% | [13] 38.1% | [14] 54.5% | [16] 26.7%
active: [2] 6.75% | [4] -12.2% | [7] -29.2% | [17] -21.5%

COc1ccc(C(=O)OC2C(OC3C(O)COC(O[C@H]4C[C@H]5[C@@H]6CC=C7C[C@@H](O)CC[C@]7(C)[C@H]6CC[C@]5(C)[C@H]4[C@H](C)C(=O)CCC(C)C)C3OC(N)=O)OCC(O)C2O)cc1 (stereo not given in full)
active: [1] 6.08% | [2] 4.99% | [3] -10% | [4] -28.2% | [5] -53.3% | [6] -28.1% | [7] -86.8% | [8] -57.7% | [9] -58.3% | [10] -59.1% | [11] -62% | [13] -39% | [14] -1.71% | [16] -36.7% | [17] -80.1% | [18] -25.8% | [19] -42.3%
inactive: [12] 44.7% | [15] 40.5%

CCOC(=O)C(Cc1ccccc1)n1c(O)c(/C=N/c2ncc(Cc3ccc(Cl)cc3Cl)s2)sc1=S (stereo not given)
inactive: [1] 10.5% | [3] 22% | [4] 19.3% | [9] 21% | [10] 31.8% | [20] 10.8% | [16] 12.7%
active: [2] -16.7% | [5] 4.53% | [6] -16.2% | [7] -3.04% | [8] -0.818% | [11] -18.4% | [13] 3.67% | [15] 3.38% | [17] -27.3% | [18] 2.77% | [19] -7.05%

CC(=O)O[C@H]1CC[C@]2(C)[C@H]3CC=C4[C@@H]5CC(C)(C)CC[C@]5(C(=O)OCC(COC(=O)C(Cl)Cl)(COC(=O)C(Cl)Cl)NC(=O)C(Cl)Cl)CC[C@@]4(C)[C@]3(C)CC[C@H]2C1(C)C
active: [2] 8.55%
inactive: [1] 46.7% | [3] 85.9% | [4] 90.4% | [5] 45.1% | [6] 22.7% | [7] 71.9% | [8] 84.4% | [9] 65.9% | [10] 87.3% | [11] 77.7% | [20] 65% | [13] 62.5% | [15] 62.4% | [16] 63% | [17] 93.2% | [18] 64.8% | [19] 44.9%

CC(=O)N1N=C(C2C(=O)N(C)C(=O)N(C)C2=O)CC1c1ccccc1C(=O)O (stereo not given)
inactive: [1] 110% | [2] 98.9% | [3] 95% | [4] 106% | [5] 104% | [6] 95.4% | [7] 107% | [8] 100% | [9] 99.1% | [10] 112% | [11] 102% | [12] 101% | [13] 87.4% | [14] 97.6% | [15] 98.9% | [16] 94.8% | [17] 91.7% | [18] 94.6% | [19] 97.1%

CC1(C)CN(CCNc2nccc(-c3c(-c4cccc(O)c4)nc4sccn34)n2)S(=O)(=O)N1
inactive: [1] 95.7% | [2] 54.4% | [3] 30.5% | [4] 87.8% | [5] 74% | [6] 50.8% | [7] 58.4% | [9] 18.2% | [10] 20.1% | [11] 24.1% | [12] 57.6% | [13] 60.5% | [14] 119% | [15] 39.4% | [16] 32.5% | [17] 81.7% | [18] 49.6% | [19] 71.8%
active: [8] -8.38%

NC(N)=N/N=C/c1ccc(Cl)cc1
inactive: [1] 70.5% | [2] 35.9% | [3] 81.1% | [4] 91.2% | [5] 88.8% | [6] 84.8% | [7] 74.5% | [8] 78.8% | [9] 86.3% | [10] 93.5% | [11] 95.9% | [12] 94.9% | [13] 73.3% | [14] 84.9% | [15] 91.8% | [16] 34% | [17] 68.2% | [18] 71% | [19] 53.9%

CCN(CC)c1ccc(/C=N/NC(=O)C[N+](C)(C)C)cc1
inactive: [1] 101% | [2] 103% | [3] 93.8% | [4] 113% | [5] 102% | [6] 95.7% | [7] 104% | [8] 101% | [9] 97% | [10] 108% | [11] 137% | [20] 94.2% | [13] 108% | [14] 95.2% | [16] 101% | [17] 92.3% | [18] 90.9% | [19] 22.1%

CCNCCCn1c2c(c3ccc(Cl)cc3c1=O)C(=O)c1cc(OC)cnc1-2
inactive: [3] 19.4% | [4] 28.8% | [6] 40% | [7] 18.3% | [8] 14.4% | [10] 70.5% | [11] 77.1% | [20] 53.4% | [13] 10.3% | [14] 39.9% | [16] 39.9%
active: [1] -58.2% | [2] -76.3% | [5] -93.8% | [9] -71.1% | [15] 8.64% | [18] -37.3% | [19] -34%

CC1=C(O)C(=O)CC1
inactive: [1] 108% | [2] 101% | [3] 97.9% | [4] 101% | [5] 100% | [6] 80.9% | [7] 99.5% | [8] 110% | [9] 99.7% | [10] 100% | [11] 118% | [12] 97% | [13] 94% | [14] 111% | [15] 111% | [16] 90.9% | [17] 83.7% | [18] 115% | [19] 108%

COc1cc(C2CC(c3ccc(Cl)cc3)=NN2C=O)ccc1Oc1ccnc2cc(Cl)ccc12 (stereo not given)
active: [3] 7.19%
inactive: [1] 85.7% | [2] 58% | [4] 72.6% | [5] 72.5% | [6] 66.8% | [7] 51% | [8] 74.6% | [9] 74.2% | [10] 74.4% | [11] 86.7% | [20] 59% | [13] 80.8% | [14] 83% | [15] 41% | [16] 58.5% | [17] 62.6% | [18] 68.8% | [19] 62%

O=C(c1ccccc1)C(CCc1ccccn1)CCc1ccccn1
inactive: [1] 96.6% | [2] 96.7% | [3] 106% | [4] 94.1% | [5] 101% | [6] 86.8% | [7] 100% | [8] 86.1% | [9] 95.8% | [10] 106% | [11] 96.1% | [20] 107% | [13] 75.1% | [14] 97.3% | [15] 106% | [16] 106% | [17] 100% | [18] 95.3% | [19] 99%

O=P(O)(O)C(O)(Cc1cccnc1)P(=O)(O)O
inactive: [1] 90.3% | [2] 106% | [3] 88% | [4] 107% | [5] 81.6% | [6] 95.9% | [7] 103% | [8] 99.2% | [9] 86.1% | [10] 103% | [11] 111% | [12] 94% | [13] 84.6% | [14] 144% | [15] 100% | [16] 94.2% | [17] 119% | [18] 79.1%

CCOC(OCC)c1cnc2nc(NC(C)=O)[nH]c(=O)c2n1
inactive: [1] 98.7% | [2] 90.6% | [3] 91.5% | [4] 99.4% | [5] 104% | [6] 106% | [7] 104% | [8] 102% | [9] 100% | [10] 105% | [11] 95.4% | [12] 101% | [13] 82.6% | [14] 104% | [15] 103% | [16] 102% | [17] 73% | [18] 107%

CCCCCCCCCCCCCCCCCC(=O)[O][Sn]([CH2]CCC)([CH2]CCC)[CH2]CCC
active: [1] -82.6% | [2] -52.2% | [3] -96.8% | [4] -70.9% | [5] -89.3% | [6] -69.3% | [7] -99.9% | [8] -60.6% | [9] -92.7% | [10] -94.8% | [11] -60.7% | [12] -47.2% | [13] -92.4% | [14] -93.6% | [15] -96.8% | [16] -86.5% | [17] -98% | [18] 1.06% | [19] 4.55%

— PubChem BioAssay (NCI)
